Records with an inconclusive call do not appear. Activity calls are given as the source filed them. Rule for the calls: active = hit-call score of the fitted dose curve at least 0.9, where 1 is the maximum; inconclusive = response in the unintended direction; inactive = score below 0.9.

Chain of Estrogen receptor (Homo sapiens) + Estrogen receptor beta (Homo sapiens) (P03372 whole entry, looked up, the tested form may be a part): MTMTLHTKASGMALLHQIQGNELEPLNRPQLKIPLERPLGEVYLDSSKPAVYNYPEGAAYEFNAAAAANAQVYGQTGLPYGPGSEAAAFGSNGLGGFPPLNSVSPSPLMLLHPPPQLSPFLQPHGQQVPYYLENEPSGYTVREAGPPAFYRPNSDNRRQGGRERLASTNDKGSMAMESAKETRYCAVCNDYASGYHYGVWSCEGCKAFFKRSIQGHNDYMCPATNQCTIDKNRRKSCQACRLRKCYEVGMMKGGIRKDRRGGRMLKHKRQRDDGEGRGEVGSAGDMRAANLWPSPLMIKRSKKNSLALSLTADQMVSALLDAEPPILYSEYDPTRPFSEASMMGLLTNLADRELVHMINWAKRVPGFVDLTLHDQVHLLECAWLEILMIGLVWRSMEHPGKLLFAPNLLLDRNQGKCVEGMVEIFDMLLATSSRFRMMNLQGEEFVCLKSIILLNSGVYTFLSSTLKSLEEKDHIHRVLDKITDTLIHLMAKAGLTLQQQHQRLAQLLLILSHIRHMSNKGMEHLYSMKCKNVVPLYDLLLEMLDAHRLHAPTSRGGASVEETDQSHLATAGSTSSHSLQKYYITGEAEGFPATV
Chain of Estrogen receptor (Homo sapiens) + Estrogen receptor beta (Homo sapiens) (Q92731 whole entry, looked up, the tested form may be a part): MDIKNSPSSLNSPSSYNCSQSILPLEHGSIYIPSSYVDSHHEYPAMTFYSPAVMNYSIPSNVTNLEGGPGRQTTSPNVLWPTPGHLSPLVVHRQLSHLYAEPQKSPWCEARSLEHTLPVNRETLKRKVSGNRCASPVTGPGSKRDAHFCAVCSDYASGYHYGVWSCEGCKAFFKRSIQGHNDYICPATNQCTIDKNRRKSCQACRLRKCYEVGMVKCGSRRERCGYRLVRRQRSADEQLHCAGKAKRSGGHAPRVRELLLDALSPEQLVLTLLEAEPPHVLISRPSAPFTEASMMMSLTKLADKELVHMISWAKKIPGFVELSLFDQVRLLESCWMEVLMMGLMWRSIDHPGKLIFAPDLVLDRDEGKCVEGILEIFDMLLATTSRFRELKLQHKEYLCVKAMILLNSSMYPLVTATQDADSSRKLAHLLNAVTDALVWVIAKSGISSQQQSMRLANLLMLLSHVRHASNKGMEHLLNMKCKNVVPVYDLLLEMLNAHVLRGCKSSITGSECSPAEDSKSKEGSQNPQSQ

One assay deals with Estrogen receptor (Homo sapiens) + Estrogen receptor beta (Homo sapiens) (UniProt P03372+Q92731). In words: OT_ER_ERaERb_1440: Odyssey Thera (OT) 24-hour HEK293T Protein-Complementation Assay for Estrogen Receptor-alpha/-beta Homodimer (AID 2283356).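 Note: heteromer of ER alpha and ER beta binding domains; hits raise reporter fluorescence and both agonists and antagonists give an increase.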 The procedure, abridged:
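Heterodimerisation of ERα (aa 310-547) and ERβ (aa 263-489) ligand binding domains was tracked as fluorescence gain in stably transfected HEK293T cells following 24 h dosing, normalised to DMSO controls.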
Take `CCCCC(C=O)CC` (stereo not drawn): the outcome was inactive.

As to `CCCCOCCOC(=O)COc1ccc(Cl)cc1Cl`, the outcome was inactive.

`Cc1ccc(C)c(OCCCC(C)(C)C(=O)O)c1`: the outcome was inactive.

Regarding `CCCCCCCCC(CO)CCCCCC` (stereo not drawn), the result was inactive.

As to `O=C(O)c1ccc2c(c1)C(=O)OC2=O`, the outcome was inactive.

Broadly, the AC50 is the midpoint of the concentration-response curve, whichever way the signal moves. With `C=C[C@@]1(C)CC(=O)[C@]2(O)[C@@]3(C)[C@@H](O)CCC(C)(C)[C@@H]3[C@H](O)[C@H](OC(C)=O)[C@@]2(C)O1`, the concentration at half-maximal activity (AC50) is 36.1 µM (active).

Take `COc1cc(O)c(C(=O)c2ccccc2)cc1S(=O)(=O)O`: the result was inactive.

In the case of `CCOC(=O)C1=NOC(c2ccccc2)(c2ccccc2)C1`, the outcome was inactive.

Turning to `CCCCC(CC)COS(=O)(=O)O` (stereo not drawn), the outcome was inactive.

As to `CCC[Si](OC)(OC)OC`, the result was inactive.

On to `CCCCCCCCCC(C)=O`, for which the outcome was inactive.

In the case of `COc1ccc(C(=O)c2ccccc2)c(O)c1`, the AC50 is 58.7 µM (active).

Take `CCOC(=O)c1ccccc1C`: the result was inactive.

As for `CCCCNC(=S)NCCCC`, the result was inactive.

Consider `Cc1c(C(=O)c2c[nH]n(C)c2=O)ccc(S(C)(=O)=O)c1C1=NOCC1`, for which the result was inactive.

Take `Oc1ccc(-c2ccccc2)c(Cl)c1`: the half-maximal activity concentration (AC50) is 15.9 µM (active).

`CO[Si](C)(C)OC`: the result was inactive.

As for `C1CNCCN1`, the outcome was inactive.

Turning to `CC(=O)OCc1ccccc1`, the result was inactive.

Consider `CC(=O)OC1CCCCC1C(C)(C)C` (stereo not drawn), for which the result was inactive.

Take `CCCCCCCCCCCCCC(=O)OC(C)C`: the outcome was inactive.

As for `N#Cc1ccc(C(c2ccc(C#N)cc2)n2cncn2)cc1`, the outcome was inactive.

As to `CCCCCC(=O)OCC`, the outcome was inactive.

Consider `CC1(C)[C@@H]2CC[C@@]1(C)C(=O)C2`, for which the result was inactive.

Regarding `CC1=CCC2CC1C2(C)C` (stereo not drawn), the result was inactive.

With `CC(=O)OC(C)c1ccccc1` (stereo not drawn), the outcome was inactive.

The next assay deals with Estrogen receptor beta (Homo sapiens) (UniProt Q92731). As to the kind of experiment: OT_ER_ERbERb_0480: Odyssey Thera (OT) 8-hour HEK293T Protein-Complementation Assay for Estrogen Receptor-beta/-beta Homodimer (AID 2283357).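 Note: active means signal gain over DMSO baseline.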 The essentials: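 Readout: increase in mean fluorescence intensity (nucleus for agonists; nucleus plus cytoplasm for antagonists) relative to DMSO, from a reporter-fragment complementation of human ER-beta LBD homodimer in HEK293T cells dosed 8 hours.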
Chain of Estrogen receptor beta (Homo sapiens) (Q92731 whole entry, looked up, the tested form may be a part): as above
With `CCCCC(C=O)CC` (stereo not drawn), the result was inactive.

For `CCCCCCCCC(CO)CCCCCC` (stereo not drawn), the call was inactive.

In the case of `O=C(O)c1ccc2c(c1)C(=O)OC2=O`, the result was inactive.

In the case of `C=C[C@@]1(C)CC(=O)[C@]2(O)[C@@]3(C)[C@@H](O)CCC(C)(C)[C@@H]3[C@H](O)[C@H](OC(C)=O)[C@@]2(C)O1`, the compound was classed as inactive.

On to `COc1cc(O)c(C(=O)c2ccccc2)cc1S(=O)(=O)O`, for which the outcome was inactive.

Turning to `CCOC(=O)C1=NOC(c2ccccc2)(c2ccccc2)C1`, the compound was classed as inactive.

For the compound `CCC[Si](OC)(OC)OC`, the result was inactive.

Turning to `CCCCCCCCCC(C)=O`, the call was inactive.

Consider `COc1ccc(C(=O)c2ccccc2)c(O)c1`, for which the AC50 was 50 µM (active).

For `CCOC(=O)c1ccccc1C`, the compound was called inactive.

On to `CCCCNC(=S)NCCCC`, for which the outcome was inactive.

On to `Cc1c(C(=O)c2c[nH]n(C)c2=O)ccc(S(C)(=O)=O)c1C1=NOCC1`, for which the result was inactive.

With `Oc1ccc(-c2ccccc2)c(Cl)c1`, the outcome was inactive.

As to `CO[Si](C)(C)OC`, the outcome was inactive.

As to `C1CNCCN1`, the compound was classed as inactive.

Turning to `CC(=O)OCc1ccccc1`, the outcome was inactive.

As to `CC(=O)OC1CCCCC1C(C)(C)C` (stereo not drawn), the outcome was inactive.

For `N#Cc1ccc(C(c2ccc(C#N)cc2)n2cncn2)cc1`, the outcome was inactive.

On to `CCCCCC(=O)OCC`, for which the outcome was inactive.

With `CC1(C)[C@@H]2CC[C@@]1(C)C(=O)C2`, the call was inactive.

For `CC1=CCC2CC1C2(C)C` (stereo not drawn), the outcome was inactive.

In the case of `CC(=O)OC(C)c1ccccc1` (stereo not drawn), the result was inactive.

The values above are taken from PubChem BioAssay (EPA / NIEHS).
